Data published in publication PMC13494018.
A number with no mark means an inactive call. How the calls were made is not given here.

Molecular target: PDL1, Q9NZQ7
Sequence (Q9NZQ7 whole entry): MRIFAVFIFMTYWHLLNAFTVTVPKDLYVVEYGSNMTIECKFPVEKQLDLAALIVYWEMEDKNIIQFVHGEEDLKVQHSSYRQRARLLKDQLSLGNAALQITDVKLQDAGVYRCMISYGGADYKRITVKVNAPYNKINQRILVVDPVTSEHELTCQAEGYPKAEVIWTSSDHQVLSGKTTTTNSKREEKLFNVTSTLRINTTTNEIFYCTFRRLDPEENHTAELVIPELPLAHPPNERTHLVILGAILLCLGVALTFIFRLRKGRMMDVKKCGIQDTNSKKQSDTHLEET

| Binder | binding in a display sort |
| --- | --- |
| d8r1_design_ppi_863_dldesign_0_cycle0_af2pred (protein) SRAERLIEEAERLAKEAKEAAKRVADSPVAPRAKALADATEAFAKGLKAAAAAGGSMEDQEALLRAARNTAEAAKILAEEAEAARAA | not found |
| d8r1_design_ppi_1206_dldesign_0_cycle1_af2pred (protein) SPAAQWAALDADLKQARELAKKAKEVGNEEEAKKVEAALKKAEAAAAAARADPSLYHEARRAVGEAQVEALKVISKG | not found |
| d8r1_design_ppi_569_dldesign_0_cycle0_af2pred (protein) EPSPRVQALLHVGRAAATLIAASGTEAGRAAAAELARLAFEAAASSPEEGQKLLEEALARADEVAAGLPADAAAAVRAHLEAALAAMK | not found |
| d8r1_design_ppi_306_dldesign_0_cycle0_af2pred (protein) DAARRAKAEALLKQAKEDFKKFAEQAKKEGPSVLKALKNINESVAEHLKKLDPELGEELKKYGEELIKKAEE | not found |
| d8r1_design_ppi_991_dldesign_0_cycle0_af2pred (protein) AAAALTAAVAASIKGLAELARKAIDDKSVVKAAANAAKSAAALDKALGKEMSKKLEEAAKKSPEEAVKTIEEVAAKVAAAAAA | not found |
| d8r1_design_ppi_414_dldesign_0_cycle0_af2pred (protein) MEEELKKIKELGKKAAKLAEEEGEEGFKKAIAELEKAAAEAAKGEKAKELQKLVGQGIIDVGKAAYKKEEKKEEELAK | not found |
| d8r1_design_ppi_1325_dldesign_0_cycle0_af2pred (protein) SSGKEKAAEYRAKADALAAQESPETQAQLRALAERVLKAAEEGVEALAKAAAEAAAFGAATSPTAQAAAREAIAAGVAL | not found |
| d8r1_design_ppi_149_dldesign_0_cycle0_af2pred (protein) DEAAEIFAKALDEMDKKVKEAKEEVKKALEEGEKKDPEEAKKKAKEIIEKAIKELKEIAEKAAKKVPKLGPAAKATAEATAKVLK | not found |
| d8r1_design_ppi_1316_dldesign_0_cycle1_af2pred (protein) SAVAKAAAAAAAAAKKALASHPAIGAAVARSIELGKLEEAAAFATAAAKALIGEEAGEALGKELDKLVAAAKAAA | not found |
| d8r1_design_ppi_371_dldesign_0_cycle0_af2pred (protein) SAEKAALLAQGKAYFATAKAAAAAAIKLKEAGGSEKTVQALIEQAKAAGEKATALFEAYDPELGKKVKEEVDALLAAAKA | not found |
| d8r1_design_ppi_423_dldesign_0_cycle0_af2pred (protein) SEFDKNMELLKEAGAAISELTARARAEADAAAAEGPDAVRAVAAERIEEARRITEELGEKSSLKESFRGMAERTARTIEAYAAAVIA | not found |
| d8r1_design_ppi_302_dldesign_0_cycle1_af2pred (protein) DEEEGKKSALKAAETARRLAEEAAKQAKEKAADPALAKKYVAKAKAYAKAAEDIAKGFPDNAEIKAAAKEAKKAAQQAKEALKA | not found |
| d8r1_design_ppi_988_dldesign_0_cycle1_af2pred (protein) SEAAMAAAIAAAHAAAQAVVAADPAAAPFARALMSYAMLAVSDPAAGLAGLAAVAEAAAAAGAAAMAAVAAATRAALAAAHA | not found |
| d8r1_design_ppi_955_dldesign_0_cycle0_af2pred (protein) LYAELAARVRAIMAAAGMSPREADTVAAFALAAAADPELEEAMREKMRKAAGPEFEPAVEEAIALAREAAAAL | not found |
| d8r1_design_ppi_699_dldesign_0_cycle0_af2pred (protein) AAVAAAAAAGKAAIEKIEKAAKEAEKINKESGKALKSLAEQAKKLLAEGIANPATRDAKLAGVNNIAAGAETLAKALKEEKA | not found |
| d8r1_design_ppi_655_dldesign_0_cycle1_af2pred (protein) DDNKAAANAAKTGGNSSNERAKKLLAAGIASGDKALIAQAATLFANAATLYAFANAKTGPEYQANVDAAKANQAAANAALA | not found |
| d8r1_design_ppi_1220_dldesign_0_cycle1_af2pred (protein) AEERAEELAKEAFKLLSEAAKAAATATTEEQVKKGEELAEKAKKLAEELLKEDPSKKGLSEGIKRAAEKVKKAAEEKKKEL | not found |
| d8r1_design_ppi_41_dldesign_0_cycle1_af2pred (protein) RGEEILKKAKEAATRALQLASKDPSLLPLALKALALASEAGYAIAHEGVEKGEELAEKAEKLTEEIEKLAE | not found |
| d8r1_design_ppi_429_dldesign_0_cycle0_af2pred (protein) AAAARAAAAAEGAIAAAKLAGESGNLEALKAFVEAAHAAAAKADPATAAALKAKADATLEAAKKAFKEKEEA | not found |
